From PubChem BioAssay (NCATS)
Records with an inconclusive call do not appear. Where a call stands in place of a potency, no number is given. Calls of active or inactive are those of the source. Calls come from the whole dose curve; as a rule, active = well fitted cell-killing curve with a large enough effect; inconclusive = small, poorly fitted or top-dose-only effect; inactive = flat fitted curve, though single readings scatter.

Columns and labels:
[1] = Cell Viability - LYMP2-009 (AID 968); note: nearly all actives have a fitted effect of over 55% in size
[2] = Cell Viability - LYMP2-011 (AID 969); note: nearly all actives have a fitted effect of over 60% in size
In short: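 Cytotoxicity qHTS with ATP content as read-out: lymphoblastoid cells (2500/well) exposed to compound for 24 h at 37 C, then luciferase luminescence measured. Concentration-response data fitted with the standard Hill equation to give AC50.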

[3] = Cell Viability - LYMP2-013 (AID 970); note: nearly all actives have a fitted effect of over 55% in size
In short: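 qHTS cytotoxicity: ATP-dependent luminescence (CellTiter-Glo, 30 min room temperature) read after 24 h compound exposure at 37 C of 2500 LYMP2-013 lymphoblastoid cells per well. Concentration-response fitted with Hill equation to give AC50.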

[4] = Cell Viability - LYMP2-015 (AID 971); note: nearly all actives have a fitted effect of over 55% in size
In short: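 Cytotoxicity readout: decrease in intracellular ATP (CellTiter-Glo luminescence) in 2500 LYMP2-015 lymphoblastoid cells/well after 24 h compound exposure at 37 C. Concentration-response data fitted with the standard Hill equation to give AC50.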

[5] = Cell Viability - LYMP2-017 (AID 972); note: nearly all actives have a fitted effect of over 55% in size
In short: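 CellTiter-Glo luminescence (cellular ATP, 30 min RT) measured cytotoxicity after 24 hr compound treatment at 37 C. Cells were a human lymphoblastoid line, LYMP2-017, plated at 2500/well and incubated 5 hr first; concentration-response fitted with Hill equation for AC50.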

[6] = Cell Viability - LYMP2-019 (AID 973); note: nearly all actives have a fitted effect of over 55% in size
In short: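 AC50 values come from Hill-equation fits of luminescent intracellular ATP (CellTiter-Glo, 30 min, room temperature) following 24 h compound exposure at 37 C. Cells: LYMP2-019 lymphoblastoid line, 2500 per well, in complete culture medium.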

[7] = Cell Viability - LYMP2-021 (AID 974); note: nearly all actives have a fitted effect of over 55% in size
In short: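 AC50 values come from Hill-equation fits to CellTiter-Glo luminescence (ATP content), read after 24 hour compound exposure at 37 C of 2500 LYMP2-021 lymphoblastoid cells/well; tetraoctylammonium bromide as positive control.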

[8] = Cell Viability - LYMP2-023 (AID 975); note: nearly all actives have a fitted effect of over 55% in size
In short: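 Intracellular ATP, read by CellTiter-Glo luminescence, reports viability after 24 hr compound exposure at 37 C. 2500 lymphoblastoid cells/well (LYMP2-023) seeded 5 hr beforehand; Hill fits give AC50; positive control tetraoctylammonium bromide.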

[9] = Cell Viability - LYMP2-025 (AID 976)
In short: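 Cytotoxicity read as loss of intracellular ATP (luciferase luminescence) after 24 h compound treatment at 37 C. Uses LYMP2-025 lymphoblastoid cells in 1536-well format; Hill-equation modelling gives AC50; tetraoctylammonium bromide as positive control.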

[10] = Cell Viability - LYMP2-002 (AID 977)
In short: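 In this qHTS viability screen, 2500 human lymphoblastoid cells per well receive compound for 24 hr at 37 C, and luciferase-based ATP luminescence gives the viability signal. Tetraoctylammonium bromide serves as positive control.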
Potency is the fitted concentration of half-maximal effect.

Row | SMILES | Potency [1] | Potency [2] | Potency [3] | Potency [4] | Potency [5] | Potency [6] | Potency [7] | Potency [8] | Potency [9] | Potency [10]
1 | Cc1ccnc2c1NC(=O)c1cccnc1N2C1CC1 | inactive | inactive | inactive | inactive | inactive | inactive | inactive | inactive | inactive | inactive
2 | CN(C)c1ccc(C(=C2C=CC(=[N+](C)C)C=C2)c2ccc(N(C)C)cc2)cc1 | 2510 nM (active) | 2510 nM (active) | 3980 nM (active) | 2510 nM (active) | 3980 nM (active) | 3160 nM (active) | 2510 nM (active) | 3160 nM (active) | 6310 nM (active) | 2510 nM (active)
3 | CC[C@H](C)C(=O)O[C@H]1C[C@@H](C)C=C2C=C[C@H](C)[C@H](CC[C@@H]3C[C@@H](O)CC(=O)O3)[C@H]21 | inactive | inactive | inactive | inactive | inactive | inactive | inactive | inactive | inactive | inactive
4 | CCc1cc(C(N)=S)ccn1 | inactive | inactive | inactive | inactive | inactive | inactive | inactive | inactive | inactive | inactive
5 | C[C@]12C=CC(=O)C=C1CC[C@@H]1[C@@H]2C(=O)C[C@@]2(C)[C@H]1CC[C@]2(O)C(=O)CO | inactive | inactive | inactive | inactive | inactive | inactive | inactive | inactive | inactive | inactive
6 | Cc1ncc([N+](=O)[O-])n1CCO | inactive | inactive | inactive | inactive | inactive | inactive | inactive | inactive | inactive | inactive
7 | Cc1noc(NS(=O)(=O)c2ccc(N)cc2)c1C | inactive | inactive | inactive | inactive | inactive | inactive | inactive | inactive | inactive | inactive
8 | NNC(=O)c1ccncc1 | inactive | inactive | inactive | inactive | inactive | inactive | inactive | inactive | inactive | inactive
9 | O=C(N[C@H](CO)[C@H](O)c1ccc([N+](=O)[O-])cc1)C(Cl)Cl | inactive | inactive | inactive | inactive | inactive | inactive | inactive | inactive | inactive | inactive
10 | N=C(N)c1ccc(OCCCCCOc2ccc(C(=N)N)cc2)cc1 | inactive |  |  |  |  |  |  | inactive | inactive | 
11 | COc1ccc2cc3[n+](cc2c1OC)CCc1cc2c(cc1-3)OCO2 |  | inactive |  |  |  |  |  | inactive | inactive | inactive
12 | NC(N)=NC(N)=NCCc1ccccc1 | inactive | inactive | inactive |  | inactive |  | inactive | inactive | inactive | inactive
13 | Cc1nnc(NS(=O)(=O)c2ccc(N)cc2)s1 | inactive | inactive | inactive | inactive | inactive | inactive | inactive | inactive | inactive | inactive
14 | Cc1cc(NS(=O)(=O)c2ccc(N)cc2)no1 | inactive | inactive | inactive | inactive | inactive | inactive | inactive | inactive | inactive | inactive
15 | O=C(O)c1cc(=O)[nH]c(=O)[nH]1 | inactive | inactive | inactive | inactive | inactive | inactive | inactive | inactive | inactive | inactive
16 | CC1=NN(c2ccccc2)C(=O)C1 | inactive | inactive | inactive | inactive | inactive | inactive | inactive | inactive | inactive | inactive
